Where “and” joins values, the source holds several entries; their conditions need not be identical. Equal values may be shown once. Inconclusive results are not listed. Calls of active or inactive are those of the source. Calls follow the shape of the dose curve; as a rule, active = well fitted activation curve with a large enough effect; inconclusive = small, poorly fitted or top-dose-only effect; inactive = no such curve, though single readings can be large or run the other way.
Test: Confirmation Concentration-Response Assay for Enhancers of SMN2 Splice Variant Expression for Probe SAR
Conditions: HEK293 SMN2 exon7 splicing luciferase reporter, luminescence; series mostly up to 46.1 µM
From the text: NIH Chemical Genomics Center [NCGC] NIH Molecular Libraries Probe Production centers Network [MLPCN] MLPCN Grant: R03 MH084179-01 Assay Submitter (PI): Elliot Androphy NCGC Assay Overview: Spinal muscular atrophy (SMA) is caused by insufficient levels of the survival motor neuron protein SMN. The SMN locus on chromosome 5q13 contains two inverted copies of SMN called SMN1 and SMN2 which are 99% identical at the amino acid level. SMN1 is a fully functional protein and SMN2 skips exon 7 90% of the time. Skipping of exon 7 produces non-functional protein product. 10% of the SMN2 protein includes exon 7 and is fully functional. In the SMA disease state, mutations in the SMN1 locus are the cause of the disease state. Because only 10% of SMN2 is of the fully functional form, it is not sufficient to overcome the deficiency produced by the loss of the SMN1 product. A therapy that either increase the amount of SMN2 product made or to increase the inclusion of exon 7 has been proposed for the treatment of SMA. We have designed an assay to identify small molecules that can increase the amount of functional SMN2 product by appending a luciferase reporter gene after the native SMN2 gene, such that inclusion of exon 7 in the expressed product places the luciferase sequence in frame, thus generating functional luciferase enzyme.
NCGC Assay Protocol Summary: This screen utilizes a luciferase reporter gene assay, combining the promoter with the major portion of the native SMN2 cDNA (exons 1 -7, intron 8 , exon 8 fused to luciferase) stably expressed in HEK293 cells. Compounds that increase luciferase signal presumably enhance expression of the functional SMN2 splice variant. Passaging media contained DMEM w/ glutamax (+phenol red) 10% FCS, 1x pen/strep, 200 ug/ml hygro, 1x sodium pyruvate. Assay media contained DMEM w/ glutamax (-phenol red) 10% FCS, 1x pen strep, 1x pyruvate Sequence, Parameter, Value, Description (1) Cells, 5 uL, 2000 cells/well, 1536 TC treated White solid bottom plate (2) Time, 10-12 hours, 37C 5% CO2 (3) Compound, 23 nl, MLSMR Library (4) Control Compound, 23 nL, Sodium butyrate st 4.5mM (final) conc (5) Time, 30-36 hours, 37C 5% CO2 (6) Reagent, 3 ul, One Glo (TM) from Promega (7) Time, 5-15 minutes, Room temp (8) Detector, Viewlux: luminescent read, 60 second integration, high speed 2x binning Keywords: Spinal muscular atrophy, SMA, SMN2, high throughput screening, MLSMR, MLPCN, NIH Roadmap, qHTS and NCGC

Question: With NC(=O)C1CCN(c2nc(-c3cccc(N)c3)cs2)CC1 as the compound, how does the Potency read?
Answer: Its Potency is “inactive”.

Question: Which Potency does the source give for CC(=O)c1ccc(-c2csc(N3CCC(C(N)=O)CC3)n2)cc1 here?
Answer: The Potency was 7.72 µM (active).

Question: With CC(=O)c1cccc(-c2csc(N3CCC(C(N)=O)CC3)n2)c1 as the compound, how does the Potency read?
Answer: Its Potency is 3.87 µM (active).

Question: For NC(=O)C1CCN(c2nc(-c3cccnc3)cs2)CC1, which Potency is on record?
Answer: The Potency was “inactive”.

Question: With NC(=O)C1CCN(c2nc(-c3ccccc3-c3ccccc3)cs2)CC1 as the compound, how does the Potency read?
Answer: The Potency was “inactive”.

Question: With CN(C)c1ccccc1-c1csc(N2CCC(C(N)=O)CC2)n1 as the compound, how does the Potency read?
Answer: Its Potency is “inactive”.

Question: Which Potency does the source give for NC(=O)C1CCN(c2nc(-c3ccccc3Br)cs2)CC1 here?
Answer: Its Potency is “inactive”.

Question: Which Potency does the source give for CS(=O)(=O)c1ccccc1-c1csc(N2CCC(C(N)=O)CC2)n1 here?
Answer: Its Potency is “inactive”.

Question: Which Potency does the source give for NC(=O)C1CCN(c2nc(-c3ccccc3C(F)(F)F)cs2)CC1 here?
Answer: The Potency was “inactive”.

Question: For NC(=O)C1CCN(c2nc(-c3cc4ccccc4o3)cs2)CC1, which Potency is on record?
Answer: The Potency was 8.67 µM (active).

Question: For CS(=O)(=O)c1cccc(-c2csc(N3CCC(C(N)=O)CC3)n2)c1, which Potency is on record?
Answer: Its Potency is “inactive”.

Question: With COc1ccc(-c2csc(N3CCC(C(N)=O)CC3)n2)cc1 as the compound, how does the Potency read?
Answer: The Potency was 4.34 µM (active).

Question: For CN(C)c1cccc(-c2csc(N3CCC(C(N)=O)CC3)n2)c1, which Potency is on record?
Answer: The Potency was 0.688 µM (active).

Question: For NC(=O)C1CCN(c2nc(-c3ccc4c(c3)OCCO4)cs2)CC1, which Potency is on record?
Answer: The Potency was 0.688 µM (active).

Question: With NC(=O)C1CCN(c2nc(-c3ccc4ccccc4c3)cs2)CC1 as the compound, how does the Potency read?
Answer: Its Potency is 4.87 µM (active).

Question: Which Potency does the source give for NC(=O)C1CCN(c2nc(-c3ccc(F)cc3)cs2)CC1 here?
Answer: The Potency was 3.45 µM (active).

Question: With Cn1ccc2cc(-c3csc(N4CCC(C(N)=O)CC4)n3)ccc21 as the compound, how does the Potency read?
Answer: The Potency was 4.34 µM (active).

Question: With NC(=O)C1CCN(c2nc(-c3ccc(Br)cc3)cs2)CC1 as the compound, how does the Potency read?
Answer: Its Potency is 708 nM (active) and 772 nM (active).

Question: With Cc1noc(C)c1-c1csc(N2CCC(C(N)=O)CC2)n1 as the compound, how does the Potency read?
Answer: Its Potency is “inactive”.

Question: Which Potency does the source give for Cc1ccc(-c2csc(N3CCC(C(N)=O)CC3)n2)cc1 here?
Answer: Its Potency is 0.772 µM (active).

Question: With NC(=O)C1CCN(c2nc(-c3ccccc3F)cs2)CC1 as the compound, how does the Potency read?
Answer: Its Potency is 1.37 µM (active).

Question: Which Potency does the source give for NC(=O)C1CCN(c2nc(-c3ccc4occc(=O)c4c3)cs2)CC1 here?
Answer: Its Potency is 7.72 µM (active).

Question: With NC(=O)C1CCN(c2nc(-c3cccs3)cs2)CC1 as the compound, how does the Potency read?
Answer: The Potency was 7.72 µM (active).
